# Test results from PubChem BioAssay AID651821 (The Scripps Research Institute Molecular Screening Center, 2012).
# Hit rate of the full screen: of about 370,000 compounds, about 4,700 (1.3%) were called active.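 How the source made its calls: active means inhibition above the plate cutoff, the mean of all test compounds on that plate plus 3 SD (cut at about 35% in these data); inactive means the rest.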 Many of the other results were omitted from the sample, so actives are more common in it than they were.
# Test: small molecules binding CAG repeat RNA – biochemical, fluorescence, primary screen (AID 651821);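 further: 0% = DMSO alone and 100% = 100 µM mitoxantrone as full dye displacement; higher means more dye released from RNA so lower well fluorescence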
# Details: r(CAG) RNA repeat, TO-PRO-1 dye displacement fluorescence; at 3 µM; active compounds read high
row,Compound,inhibition
1,Cc1ccc(-c2nc(C3CCCN(S(=O)(=O)c4ccc(Br)s4)C3)no2)cc1 (stereo unspecified),5.63% (inactive)
2,O=S1(=O)c2c(cccc2N2CC[C@H](O)C2)O[C@@H]2CCN1C2,2.13% (inactive)
3,Cc1sc(NC(=O)c2ccc3ncsc3c2)c(C(N)=O)c1C,35.7% (active)
4,CCc1ccc(-n2c(=S)sc3c(=O)n(-c4ccccc4OC)c(=S)[nH]c32)cc1,9% (inactive)
5,COC(=O)[C@]12C[C@H](CC(=O)N3CCN(C(=O)C4CC4)CC3)C(=O)N(CCC3=CCCCC3)C1=C[C@H](C(C)C)O[C@@H]2C1CC1,3.85% (inactive)
6,Cc1ccc(C(=O)COC(=O)c2cccc(N3C(=O)c4c(C)nc5ccccc5c4C3=O)c2)cc1C,8.76% (inactive)
7,CCCCNc1cccc2c1S(=O)(=O)N[C@@H](C)CO2,0.84% (inactive)
8,CC1=C(C(=O)Nc2cc(C)ccn2)C(c2cnn(C)c2)C2=C(CC(c3ccccc3)CC2=O)N1 (stereo unspecified),-6.66% (inactive)
9,CCOC(=O)[C@@]12CN(C(=O)OC(C)(C)C)CC=C1N(Cc1ccc(OC)cc1)C(=O)[C@H]2CC(=O)NCc1ccc(OC)c(OC)c1,1.18% (inactive)
10,Cc1ccccc1-n1c(SCC(=O)Nc2cccc3ccccc23)nc(O)cc1=O,42.6% (active)
11,COc1ccc([C@H]2OC(=O)C[C@H]2C(=O)N2CCN(c3ccccc3F)CC2)cc1OC,-0.41% (inactive)
12,O=C1C2C3C=CC(C3)C2C(=O)N1c1ccc(S(=O)(=O)Nc2nccs2)cc1 (stereo unspecified),0.76% (inactive)
13,C=CCN1C(=O)[C@@H](CC(=O)NCC2CCCCC2)[C@]2(C(=O)OC)CCCCC=C12,2.39% (inactive)
14,COc1ccc(C(C(=O)Nc2c(C)cccc2C)N2CCN(c3ccc(C)cc3)CC2)cc1 (stereo unspecified),1.38% (inactive)
15,CCOC(=O)C1Sc2[nH]c(=O)sc2C(c2ccc(Cl)cc2)C1C(=O)OCC (stereo unspecified),24.3% (inactive)
16,Cc1ccc(OCC(=O)Nc2ccc(C(=O)O)cc2NC(=O)COc2ccc(C)c(C)c2)cc1C,19.4% (inactive)
17,Nc1[nH]c(/C=C2/CCCCC2n2[nH]c(=O)n(-c3ccccc3)c2=O)c(Cc2ccccc2)[n+]1Cc1ccccc1 (stereo unspecified),8.51% (inactive)
18,C[C@H]([C@@H](O)[C@@H](O)[C@@H](C)C(C)(C)C)[C@H]1CC[C@H]2C3CC[C@H]4C[C@H](OS(=O)(=O)O)[C@@H](OS(=O)(=O)O)C[C@]4(C)[C@H]3CC[C@]12C (stereo partly specified),88.4% (active)
19,Cc1ccnc(NS(=O)(=O)c2ccc(NC(=O)c3oc4ccccc4c3C)cc2)n1,33.1% (inactive)
20,CCCS(=O)(=O)Nc1c(C(=O)O)[nH]c2ccccc12,0.99% (inactive)
21,Cc1ccccc1NC(=O)C1CCN(c2ncccn2)CC1,-0.95% (inactive)
